Test [1] concerns Human papillomavirus type 1a protein E7 (residues 44-93). Put plainly: small molecules binding HPV E7 44-93 – biochemical, small-molecule microarray, residues 44-93, 635 nm fluorescence, primary screen (AID 1108).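 Note: E7 fragment applied at 1 µg/mL in TBST for 1 h at 4 C; score combines spot fluorescence with its signal to noise ratio.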 Particulars: fluorescence 635 nm, higher = more signal.
The nature of test [2]: hepatitis C replication reporter changes, two-sided – Huh7 cells, luciferase reporter, HCV replication inhibitor project, primary screen (AID 1109).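 Note: huh7 hepatoma cells harbouring a luciferase neomycin HCV replicon reporter; luciferase luminescence as measure of HCV replicon replication; test concentration not given here.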 Particulars: Huh7 HCV replicon luciferase reporter, 48 h; higher = more signal. For orientation: Reporter assays use an easily measured gene product as a stand-in for the process of interest.
The target in test [3] is Left-right determination factor 2 (Homo sapiens) (UniProt O00292). The experiment in a line: small molecules binding LEFTY2 protein – biochemical, small-molecule microarray, 635 nm fluorescence scan, primary screen (AID 1110). Particulars: higher = more signal.
Test [4] addresses Calmodulin-1 (Homo sapiens) (UniProt P0DP23). Put plainly: small molecules binding calmodulin-1 with EGTA – biochemical, small-molecule microarray, Cy5-labelled CALM1, profiling panel (AID 1111).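 Note: labelled calmodulin applied in Tris saline Tween buffer holding calcium plus EGTA and DTT.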 Particulars: Cy5-CALM1 binding fluorescence, higher = more signal.
Test [5] has the same target. The experiment in a line: small molecules binding Ca-loaded calmodulin-1 – biochemical, small-molecule microarray, Cy5-labelled CALM1, plus calcium, artefact control for SMM control-protein annotation, profiling panel (AID 1112).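 Note: score merges spot fluorescence with signal to noise from triplicate slides.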 Particulars: Cy5-CALM1 binding fluorescence, higher = more signal.
A short description of test [6]: probe aWnt5a binding to arrayed compounds – biochemical, biotinylated probe, 635/667 nm fluorescence, primary screen (AID 1113).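 Note: score merges 667 nm fluorescence intensity with signal-to-noise per printed feature.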 The settings on record: small-molecule microarray, higher = more signal.
A short description of test [7]: probe aShh binding to arrayed compounds – biochemical, biotinylated probe, 635/667 nm fluorescence, primary screen (AID 1114).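 Note: probe is biotin-labelled aShh protein from a stem cell growth factor screen; measures binding of labelled protein to compounds printed on the slide; score merges feature fluorescence at 667 nm with signal-to-noise.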 The settings on record: small-molecule microarray, higher = more signal.
Test [8] can be described thus: probe aNog binding to arrayed compounds – biochemical, biotinylated probe, 635/667 nm fluorescence, primary screen (AID 1115).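 Note: probe is biotinylated aNog protein used at 0.15 µg/mL for 1 h at 4 C; z-score combines 667 nm fluorescence of each spot with its signal to noise.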 Particulars: small-molecule microarray, higher = more signal.
Test [9] concerns the target Torsin-1A-interacting protein 1 (Homo sapiens) (UniProt Q5JTV8). The experiment in a line: compound microarray binding of lysate hLAP1 – cell lysate, small-molecule microarray, COS7 lysate, 635/667 nm fluorescence, primary screen (AID 1116). The settings on record: 635 nm fluorescence, higher = more signal.
The target in test [10] is Alpha-bungarotoxin (Bungarus multicinctus) (UniProt P60615). The experiment in a line: compounds binding labelled alpha-BTX control protein – biochemical, small-molecule microarray, Alexa647 label, 635/667 nm fluorescence, artefact control for SMM control protein annotation, profiling panel (AID 1117). The settings on record: alpha-BTX-A647 binding fluorescence, higher = more signal.

The next test concerns the target Albumin (Bos taurus) (UniProt P02769). Put plainly: compounds binding labelled BSA control protein – biochemical, small-molecule microarray, Alexa647 label, 635/667 nm fluorescence, artefact control for SMM control protein annotation, profiling panel (AID 1118).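 Note: score merges 667 nm emission intensity and signal-to-noise per printed compound spot.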 Particulars: BSA-A647 binding, fluorescence 635 nm, higher = more signal.
Test [11] can be described thus: probe aXIP binding to arrayed compounds – biochemical, NeuroSMM set, 635/667 nm fluorescence, primary screen (AID 1119).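 Note: probe is the protein aXip251-270 applied at 1 µg/mL to compound-printed slides; binding of probe to printed compounds measured as 667 nm fluorescence plus signal to noise.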 The settings on record: small-molecule microarray, higher = more signal, called active from +8 up or from −8 down.
The nature of test [12]: probe aNOTCH3 binding on compound microarray – biochemical, small-molecule microarray, 635/667 nm fluorescence, primary screen (AID 1120).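 Note: probe is a biotin-tagged antibody raised against NOTCH3 rather than NOTCH3 protein; score merges spot fluorescence near 667 nm with spot signal to noise.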 Particulars: higher = more signal.
Test [13] is described as follows: probe aNOTCH2 binding on compound microarray – biochemical, small-molecule microarray, 635/667 nm fluorescence, primary screen (AID 1121).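 Note: score merges feature fluorescence read at 667 nm with its signal to noise.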 Particulars: higher = more signal.
Test [14] has as its target Carbonic anhydrase 2 (Homo sapiens) (UniProt P00918). The experiment in a line: compounds binding carbonic anhydrase 2 – biochemical, small-molecule microarray, Alexa647-labelled CAII, profiling panel (AID 1122). Particulars: CAII-A647 binding fluorescence, higher = more signal.
The nature of test [15]: COS7 lysate on small-molecule microarray, probe aHis, 635 nm (AID 1123).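 Note: z-score combines 667nm fluorescence intensity with signal-to-noise per printed compound spot.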 The settings on record: COS7 cell lysate, fluorescence, higher = more signal.
Test [16] in a line: probe aLAP1 signal on lysate-treated microarray – cell lysate, small-molecule microarray, COS7 lysate, primary screen (AID 1124).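 Note: lysate comes from COS7 cells expressing LAP1 and is applied at 0.3 µg/mL; score merges spot fluorescence near 667 nm with signal-to-noise over triplicate slides.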 The settings on record: probe aLAP1, fluorescence, higher = more signal.
The test system of another test is Sam68 (KHDRBS1). The experiment in a line: compounds binding KHDRBS1 protein – biochemical, small-molecule microarray, 635 nm fluorescence, primary screen (AID 1125).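 Note: score merges 667 nm channel intensity with signal to noise over triplicate slides.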 The settings on record: higher = more signal.
Test [17] deals with Chordin-like protein 2 (CHRDL2). Put plainly: compounds binding chordin-like 2 – biochemical, small-molecule microarray, 635 nm fluorescence, primary screen (AID 1126).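 Note: printed compound slides probed with Chrdl2 protein at 4 µg/mL for 1 h at 4 C; score merges 667 nm emission intensity with signal to noise over three replicate slides.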 Particulars: fluorescence 635 nm, higher = more signal.
Test [18] concerns the target Concanavalin-A (Canavalia ensiformis) (UniProt P02866). Put plainly: compounds binding concanavalin A lectin – biochemical, small-molecule microarray, Alexa647 label, 635 nm, artefact control for SMM control protein annotation, primary screen (AID 1127).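 Note: z combines 667 nm emission intensity with signal-to-noise across three replicate slides.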 Particulars: ConA-A647 binding fluorescence, higher = more signal.

Molecules are shown by their SMILES. Activity calls are given as the source filed them.

Sequence of Concanavalin-A (Canavalia ensiformis) (P02866 whole entry, looked up): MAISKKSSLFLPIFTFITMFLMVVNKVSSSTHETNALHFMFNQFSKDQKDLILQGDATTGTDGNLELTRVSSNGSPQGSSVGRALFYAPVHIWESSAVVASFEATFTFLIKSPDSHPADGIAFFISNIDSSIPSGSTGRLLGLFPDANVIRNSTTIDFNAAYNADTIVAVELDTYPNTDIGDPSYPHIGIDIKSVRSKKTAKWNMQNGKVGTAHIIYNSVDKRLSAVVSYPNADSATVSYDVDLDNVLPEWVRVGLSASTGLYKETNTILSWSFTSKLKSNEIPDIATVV
Sequence of Left-right determination factor 2 (Homo sapiens) (O00292 whole entry, looked up): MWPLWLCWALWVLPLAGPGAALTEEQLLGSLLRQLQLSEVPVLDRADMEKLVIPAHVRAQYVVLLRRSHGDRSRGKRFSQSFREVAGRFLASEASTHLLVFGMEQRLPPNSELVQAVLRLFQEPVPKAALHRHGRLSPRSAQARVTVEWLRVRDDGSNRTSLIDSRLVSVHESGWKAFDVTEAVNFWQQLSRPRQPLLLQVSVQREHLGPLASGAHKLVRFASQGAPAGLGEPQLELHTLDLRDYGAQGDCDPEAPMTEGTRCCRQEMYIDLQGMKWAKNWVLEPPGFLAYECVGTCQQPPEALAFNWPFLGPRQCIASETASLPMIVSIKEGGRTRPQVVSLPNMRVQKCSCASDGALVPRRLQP
Sequence of Albumin (Bos taurus) (P02769 whole entry, looked up): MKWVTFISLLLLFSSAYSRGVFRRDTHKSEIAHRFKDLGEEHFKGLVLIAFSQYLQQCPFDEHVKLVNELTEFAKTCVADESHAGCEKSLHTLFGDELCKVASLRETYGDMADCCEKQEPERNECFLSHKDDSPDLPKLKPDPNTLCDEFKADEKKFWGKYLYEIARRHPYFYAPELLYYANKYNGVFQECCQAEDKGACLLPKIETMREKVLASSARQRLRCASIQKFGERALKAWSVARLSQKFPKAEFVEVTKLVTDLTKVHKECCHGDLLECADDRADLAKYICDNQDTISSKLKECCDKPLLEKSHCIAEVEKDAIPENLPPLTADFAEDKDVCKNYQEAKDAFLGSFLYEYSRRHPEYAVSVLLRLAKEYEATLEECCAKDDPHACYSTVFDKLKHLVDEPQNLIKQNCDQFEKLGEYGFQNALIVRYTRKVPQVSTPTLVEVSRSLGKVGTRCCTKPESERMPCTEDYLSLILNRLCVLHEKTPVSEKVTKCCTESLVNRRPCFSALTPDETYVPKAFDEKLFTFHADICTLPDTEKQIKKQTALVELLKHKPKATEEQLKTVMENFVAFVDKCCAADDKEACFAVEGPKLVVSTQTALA
Sequence of Alpha-bungarotoxin (Bungarus multicinctus) (P60615 whole entry, looked up): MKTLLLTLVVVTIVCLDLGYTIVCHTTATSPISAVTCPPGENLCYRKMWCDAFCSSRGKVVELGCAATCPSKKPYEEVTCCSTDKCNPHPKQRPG
Sequence of Torsin-1A-interacting protein 1 (Homo sapiens) (Q5JTV8 whole entry, looked up): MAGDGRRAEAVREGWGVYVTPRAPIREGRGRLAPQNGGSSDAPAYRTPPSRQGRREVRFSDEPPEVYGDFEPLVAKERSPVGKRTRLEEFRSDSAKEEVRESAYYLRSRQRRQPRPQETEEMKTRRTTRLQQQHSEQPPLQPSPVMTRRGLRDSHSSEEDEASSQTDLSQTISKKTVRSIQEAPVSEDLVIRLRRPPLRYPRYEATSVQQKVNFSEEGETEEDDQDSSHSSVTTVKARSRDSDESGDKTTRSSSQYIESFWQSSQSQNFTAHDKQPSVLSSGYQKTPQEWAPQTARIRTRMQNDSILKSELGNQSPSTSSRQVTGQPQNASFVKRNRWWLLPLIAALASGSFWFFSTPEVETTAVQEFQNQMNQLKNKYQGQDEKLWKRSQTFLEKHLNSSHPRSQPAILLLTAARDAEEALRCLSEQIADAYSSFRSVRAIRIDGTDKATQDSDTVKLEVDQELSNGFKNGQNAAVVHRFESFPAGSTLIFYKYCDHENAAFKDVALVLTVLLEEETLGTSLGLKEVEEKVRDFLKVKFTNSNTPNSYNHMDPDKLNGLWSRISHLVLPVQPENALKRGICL

With `COCCOC(=O)N1C(=O)[C@@]2(c3cc(C#CCC(C(=O)OC)C(=O)OC)ccc31)[C@H](c1ccc(OCCO)cc1)N1[C@H](c3ccccc3)[C@H](c3ccccc3)OC(=O)[C@H]1[C@@H]2C(N)=O`, the composite z-score in test [1] is 1.35; in test [3], 0.535; in test [4], 1.61; in [5] it was 0.193; in [6], -0.0718; in test [7], 0.0639. For the same compound, the composite z-score in test [8] was 0.129; in test [9] it was -0.189; in test [10], 0.992; with Albumin (Bos taurus), 0.84; in test [12], -0.0077; in [13] it was 0.0264. Also, the composite z-score was found to be 0.57 in test [14]; 2.82 in test [15]; 1.02 in test [16]; 1.29 in the test on Sam68 (KHDRBS1); 0.474 in test [17]; 1.15 in test [18]. This compound also gave a z-score in [2] of -1.12. For the same compound, in test [11], the composite Z-score was 0.674 (inactive).
In the case of `O=C1c2ccccc2[C@](Cc2ccccc2I)(C(=O)NCC(F)(F)F)[C@H](c2ccc(CO)cc2)N1Cc1ccccc1`, the composite z-score in [1] was 1.42; in test [3], -0.38; in test [4], 1.4; in test [5], 0.464; in test [6] it was -0.155; in test [7] it was 0.0048. Further, the composite z-score in test [8] was 0.0139; in test [9] it was 0.419; in test [10] it was 0.928; with Albumin (Bos taurus), 0.684; in test [12], -0.0183; in test [13] it was -0.112. The composite z-score in [14] was 0.593; in [15], 2.19; in [16], 0.321; in the test on Sam68 (KHDRBS1), 1.18; in [17], -0.213; in test [18] it was 1.11. This compound also returned a z-score in test [2] of -0.673. Further, the composite Z-score in test [11] is 0.341 (inactive).
On to `CCCNC(=O)[C@@H]1c2ccccc2C(=O)N(CC23CC4CC(CC(C4)C2)C3)[C@H]1c1ccc(CO)cc1`, for which the composite z-score in [1] amounted to 0.772; in test [3] it was 1.03; in [4], 0.992; in test [5] it was 0.489; in test [6], 0.189; in test [7], 0.265. Besides, the composite z-score is 0.697 in [8]; 0.986 in [9]; 0.88 in test [10]; 0.472 in the test with Albumin (Bos taurus); 0.0702 in test [12]; 0.0521 in [13]. In addition, the composite z-score in [14] worked out at 0.395; in test [15], 1.98; in [16], 0.12; in the test with Sam68 (KHDRBS1), 1.29; in test [17], 0.781; in test [18], 1.09. Besides, the z-score in test [2] is -1.15. In test [11], the composite Z-score is 0.39 (inactive).
Turning to `C=CCOC(=O)[C@@H]1[C@H]2C(=O)O[C@H](c3ccccc3)[C@H](c3ccccc3)N2[C@H](c2ccc(OCCOC(=O)[C@@H]3C[C@@H]4C(=O)N[C@@H](CCCCNC(C)=O)C(=O)N4[C@@H]3c3ccc(O)cc3)cc2)[C@@]12C(=O)Nc1ccc(I)cc12`, the composite z-score in [1] was 1.41; in test [3], 0.722; in test [4], 0.743; in test [5], -0.342; in test [6], -0.0684; in test [7] it was 0.0098. Besides, the composite z-score was -0.192 in [8]; 0.6 in test [9]; 0.831 in test [10]; -0.427 with Albumin (Bos taurus); 0.844 in [12]; -0.0458 in test [13]. Moreover, the composite z-score in test [14] worked out at 0.5; in [15] it was 1.86; in test [16], 0.705; with Sam68 (KHDRBS1) it was 1.29; in test [17], 0.986; in test [18], 1.15. The same compound came in with a z-score in [2] of -0.66. Also, in [11], the composite Z-score is 1.48 (inactive).
Consider `CC(C)[Si](C#C[Si](C(C)C)(C(C)C)C(C)C)(O[C@H](C)c1cn(Cc2cccc(Cl)c2)nn1)C(C)C`, for which the composite z-score in test [1] is 0.953; in test [3], 0.499; in [4], 1.01; in test [5], 0.506; in test [6], -0.253; in test [7], -0.243. Also, the composite z-score in test [8] is -0.175; in test [9], 0.0392; in [10], 1.03; in the test with Albumin (Bos taurus), 0.811; in test [12], -0.0647; in [13], -0.147. The composite z-score was 0.554 in test [14]; 0.842 in test [15]; -0.34 in [16]; 1.28 with Sam68 (KHDRBS1); 0.226 in test [17]; 0.8 in [18]. This compound registered a z-score in [2] of -0.266. Besides, the composite Z-score in test [11] is -0.596 (inactive).
As to `COCCOC(=O)N1C(=O)[C@@]2(c3cc(C#CCCO)ccc31)[C@H](C(=O)NC[C@H](O)c1ccccc1)[C@H]1C(=O)O[C@H](c3ccccc3)[C@H](c3ccccc3)N1[C@@H]2c1ccccc1OCCO`, the composite z-score was 1.43 in [1]; 0.966 in test [3]; 0.362 in [4]; -0.354 in test [5]; 0.287 in test [6]; 0.323 in test [7]. The composite z-score in test [8] was 1.36; in [9], 1.12; in [10], 0.784; with Albumin (Bos taurus) it was -0.919; in test [12], 0.252; in test [13], 0.177. Further, the composite z-score amounted to 0.0771 in test [14]; 1.33 in test [15]; 1.32 in test [16]; 1.3 in the test with Sam68 (KHDRBS1); 0.969 in [17]; 1.09 in [18]. The compound also registered a z-score in test [2] of -1.31. Besides, the composite Z-score in [11] was 0.427 (inactive).
On to `COC(=O)C(CC#Cc1ccc2c(c1)[C@]1(C(=O)N2)[C@H](c2ccc(O)cc2)N2[C@H](c3ccccc3)[C@H](c3ccccc3)OC(=O)[C@H]2[C@@H]1C(N)=O)C(=O)OC`, for which the composite z-score in test [1] is -0.863; in test [3], -0.91; in [4], -1.27; in test [5], 0.842; in test [6] it was -0.202; in test [7], -0.352. For the same compound, the composite z-score in test [8] is -0.263; in [9] it was -0.931; in [10], -1.83; with Albumin (Bos taurus) it was -0.999; in test [12], -0.256; in [13], -0.118. In addition, the composite z-score in test [14] is -0.669; in test [15] it was -0.43; in [16] it was -0.404; with Sam68 (KHDRBS1), -1.43; in [17], -2.25; in [18], -1.3. In [2], this compound gave a z-score of -0.32. Also, the composite Z-score in test [11] is -0.421 (inactive).
Regarding `CC(C)C(CO)N1C(=O)[C@@H]2[C@H]3C(=O)OCC=C[C@H]3OC23C=CCN(CCN2CCOCC2)C(=O)[C@@H]13` (stereo not given in full), the composite z-score in test [1] was -0.0831; in test [3], -0.0025; in [4], -0.229; in [5] it was -1.32; in test [6], -0.176; in test [7], -0.0709. The composite z-score in [8] is -0.0719; in [9], -0.128; in test [10] it was 0.451; with Albumin (Bos taurus) it was -0.36; in test [12] it was -0.125; in [13] it was -0.164. Further, the composite z-score in [14] is -0.111; in test [15] it was -0.332; in [16], -0.0765; with Sam68 (KHDRBS1) it was 0.0784; in test [17] it was 0.446; in test [18] it was 0.166. This compound also showed a z-score in test [2] of -0.911. Also, the composite Z-score in [11] was -0.0157 (inactive).

Source of the values: PubChem BioAssay.
